Reference: PubChem BioAssay
For part of these data: Entries with a potency or affinity are not part of this list. Activity calls are given as the source filed them. Unless noted, no rule for the calls is given here.

Columns and labels:
[1] = antimalarial activity against Dd2 strain (AID 2302;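 active = growth inhibition above 50% at the single 2 µM test dose, taken to imply half-maximal potency below 2 µM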;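 also: 0% = DMSO untreated growth and 100% = chloroquine plus artemisinin killed control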); settings: P. falciparum Dd2 in RBCs, LDH growth readout, 72 h; at 2 µM; hits give high values
[2] = human hepatoma cell viability loss – ATP luminescence, cytotoxicity control for P. falciparum antimalarial project, primary screen (AID 2303;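 active = inhibition above 50%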;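 also: 0% = DMSO wells and 100% = digitonin-killed cells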); settings: HepG2 viability, 24-48 h, at 10 µM, hits give high values
[3] = molecular target: L-lactate dehydrogenase (Plasmodium falciparum (isolate CDC / Honduras)) (UniProt Q27743); test: PfLDH activity inhibition – cell lysate, 3D7 strain, counter-screen for P. falciparum growth inhibition project (AID 2304);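 also: 0% = vehicle and 100% = reference inhibitor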; settings: P. falciparum 3D7 crude extract, LDH APAD/NBT absorbance; at 2 µM; hits give high values
[4] = inhibition of 3D7 malaria parasite growth – strain 3D7 (AID 2306);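 also: 0% = DMSO wells and 100% = chloroquine plus artemisinin control wells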; settings: P. falciparum 3D7 erythrocytic growth, LDH absorbance, 72 h; at 2 µM; hits give high values
[5] = molecular target: Calcium-dependent protein kinase 1 (Plasmodium falciparum (isolate 3D7)) (UniProt P62344); test: PfCDPK1 kinase inhibitors, biochemical, TCAMS library (AID 1159585; cut-off not given, nearly all actives have IC50 up to about 0.98 µM;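 also: inhibitors leave more ATP so luminescence rises with inhibition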); settings: recombinant PfCDPK1, Kinase-Glo ATP depletion luminescence
[6] = molecular target: Plasmodium falciparum protein kinase 6 (PK6, PF3D7_1337100) (UniProt Q8IDW1); test: PfPK6 kinase inhibitors, biochemical, TCAMS library (AID 1159586); settings: recombinant PfPK6, Kinase-Glo ATP depletion luminescence
[7] = molecular target: Protein kinase 7 (PK7), Plasmodium falciparum 3D7 (PF3D7_0213400) (UniProt Q7YTF7); test: inhibition of Plasmodium PK7 catalytic activity – biochemical, TCAMS antimalarial set, Kinase-Glo luminescence (AID 1159587); settings: recombinant PfPK7, Kinase-Glo ATP depletion luminescence
[8] = molecular target: Calcium-dependent protein kinase 4 (Plasmodium falciparum (isolate 3D7)) (UniProt Q8IBS5); test: PfCDPK4 kinase inhibitors, biochemical, TCAMS library (AID 1159588; cut-off not given, nearly all actives have IC50 up to about 0.91 µM); settings: recombinant PfCDPK4, Kinase-Glo ATP depletion luminescence
Sequence of Calcium-dependent protein kinase 4 (Plasmodium falciparum (isolate 3D7)) (Q8IBS5 whole entry, looked up): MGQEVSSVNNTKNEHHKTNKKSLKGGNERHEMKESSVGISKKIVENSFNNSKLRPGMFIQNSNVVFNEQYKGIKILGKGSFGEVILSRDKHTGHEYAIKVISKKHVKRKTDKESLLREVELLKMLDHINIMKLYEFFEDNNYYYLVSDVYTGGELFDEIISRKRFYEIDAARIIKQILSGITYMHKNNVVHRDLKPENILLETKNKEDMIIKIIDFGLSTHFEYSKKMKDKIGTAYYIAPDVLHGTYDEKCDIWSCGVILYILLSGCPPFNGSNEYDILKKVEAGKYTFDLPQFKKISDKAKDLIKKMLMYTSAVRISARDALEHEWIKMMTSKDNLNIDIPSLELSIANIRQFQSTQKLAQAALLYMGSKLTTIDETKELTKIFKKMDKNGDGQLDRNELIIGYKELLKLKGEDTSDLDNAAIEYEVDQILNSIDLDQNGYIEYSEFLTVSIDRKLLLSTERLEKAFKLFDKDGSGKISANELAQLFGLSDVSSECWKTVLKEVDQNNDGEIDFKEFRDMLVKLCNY

Sequence of Protein kinase 7 (PK7), Plasmodium falciparum 3D7 (PF3D7_0213400) (Q7YTF7 1-343): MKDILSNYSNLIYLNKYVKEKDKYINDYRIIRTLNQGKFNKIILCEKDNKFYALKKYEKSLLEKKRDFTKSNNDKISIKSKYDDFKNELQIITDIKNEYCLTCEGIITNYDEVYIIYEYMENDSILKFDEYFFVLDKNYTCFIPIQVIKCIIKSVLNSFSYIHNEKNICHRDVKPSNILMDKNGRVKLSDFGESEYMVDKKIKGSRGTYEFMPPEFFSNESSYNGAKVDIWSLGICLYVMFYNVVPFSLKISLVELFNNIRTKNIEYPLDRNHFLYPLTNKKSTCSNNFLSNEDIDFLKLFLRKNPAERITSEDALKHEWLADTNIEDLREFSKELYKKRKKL
Sequence of Plasmodium falciparum protein kinase 6 (PK6, PF3D7_1337100) (Q8IDW1 1-305): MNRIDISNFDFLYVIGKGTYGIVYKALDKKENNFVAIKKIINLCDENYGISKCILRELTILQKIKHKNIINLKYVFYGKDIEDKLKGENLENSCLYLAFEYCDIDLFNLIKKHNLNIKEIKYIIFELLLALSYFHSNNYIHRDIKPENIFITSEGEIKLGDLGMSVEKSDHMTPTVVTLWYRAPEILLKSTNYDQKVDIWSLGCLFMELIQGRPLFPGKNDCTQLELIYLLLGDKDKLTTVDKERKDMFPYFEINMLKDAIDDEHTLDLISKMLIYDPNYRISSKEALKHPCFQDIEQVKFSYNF
Sequence of Calcium-dependent protein kinase 1 (Plasmodium falciparum (isolate 3D7)) (P62344 whole entry, looked up): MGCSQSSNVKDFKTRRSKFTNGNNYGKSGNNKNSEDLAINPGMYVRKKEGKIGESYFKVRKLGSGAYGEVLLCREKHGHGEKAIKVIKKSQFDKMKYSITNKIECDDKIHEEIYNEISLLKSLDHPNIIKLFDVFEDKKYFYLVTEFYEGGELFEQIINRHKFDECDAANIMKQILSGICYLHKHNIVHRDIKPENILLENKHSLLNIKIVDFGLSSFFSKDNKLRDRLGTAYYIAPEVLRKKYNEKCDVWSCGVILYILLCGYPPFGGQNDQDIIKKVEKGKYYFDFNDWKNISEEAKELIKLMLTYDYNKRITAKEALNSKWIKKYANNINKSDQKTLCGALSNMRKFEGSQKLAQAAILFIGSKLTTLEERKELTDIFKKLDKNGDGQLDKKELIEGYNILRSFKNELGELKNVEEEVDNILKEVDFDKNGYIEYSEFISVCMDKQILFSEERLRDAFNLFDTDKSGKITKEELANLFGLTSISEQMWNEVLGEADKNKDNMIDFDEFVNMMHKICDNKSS
Sequence of L-lactate dehydrogenase (Plasmodium falciparum (isolate CDC / Honduras)) (Q27743 whole entry, looked up): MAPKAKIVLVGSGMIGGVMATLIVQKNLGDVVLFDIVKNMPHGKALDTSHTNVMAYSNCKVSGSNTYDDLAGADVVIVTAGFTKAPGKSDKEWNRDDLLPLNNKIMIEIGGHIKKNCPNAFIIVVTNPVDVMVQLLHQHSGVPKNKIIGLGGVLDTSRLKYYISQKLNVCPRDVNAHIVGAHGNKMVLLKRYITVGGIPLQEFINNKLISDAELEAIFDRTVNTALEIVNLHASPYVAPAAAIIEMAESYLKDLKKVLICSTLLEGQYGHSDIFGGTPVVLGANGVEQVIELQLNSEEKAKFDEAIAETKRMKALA

COc1ccc2nccc([C@@H](O)CN3CCC(NCCOc4cccc(C(F)(F)F)c4Cl)CC3)c2c1
inactive: inhibition [2] 13% | inhibition [3] -3% | outcome [5] | outcome [6] | outcome [7] | outcome [8]
active: growth inhibition [1] 98% | growth inhibition [4] 100%

CN(C)CCCN1CCN(C(=O)c2cccc(-c3noc(C(F)(F)F)n3)c2)CC1
active: growth inhibition [1] 60% | growth inhibition [4] 92%
inactive: inhibition [2] -7% | inhibition [3] -4% | outcome [5] | outcome [6] | outcome [7] | outcome [8]

CCc1cn2c3c(cc(C(=O)N[C@@H](Cc4ccccc4)[C@H](O)CNC4CCCCC4)cc13)N(C)S(=O)(=O)C2
inactive: inhibition [2] 20% | inhibition [3] 0% | outcome [5] | outcome [6] | outcome [7] | outcome [8]
active: growth inhibition [1] 99% | growth inhibition [4] 99%

Cc1cc(N[C@@H](CC(C)C)C(=O)NC2CCCC2)nc(NCC2CCCCC2)n1
active: growth inhibition [1] 88% | growth inhibition [4] 101%
inactive: inhibition [2] 8% | inhibition [3] 0% | outcome [5] | outcome [6] | outcome [7] | outcome [8]

O=C(/C=C/c1ccc(Cl)c(Cl)c1)N1CCC(CN2CCC(c3c[nH]c4cnccc34)CC2)CC1
inactive: inhibition [2] 39% | inhibition [3] 7% | outcome [5] | outcome [6] | outcome [7] | outcome [8]
active: growth inhibition [1] 100% | growth inhibition [4] 102%

COc1ccc(-c2cccc(NC(=O)c3cccc(Cl)c3)c2)cc1CN(C)CCN(C)C
inactive: inhibition [2] 32% | inhibition [3] 4% | outcome [5] | outcome [6] | outcome [7] | outcome [8]
active: growth inhibition [1] 73% | growth inhibition [4] 101%

O=C(Nc1cccc(Oc2ccccc2)c1)N[C@H]1CCN(Cc2ccc(OCCCN3CCCCC3)cc2)C1
inactive: inhibition [3] -2% | outcome [5] | outcome [6] | outcome [7] | outcome [8]
active: growth inhibition [1] 70% | inhibition [2] 94% | growth inhibition [4] 101%

COc1ccc(S(=O)(=O)N2CCOCC2)cc1NC(=O)c1cc2ccccc2o1
inactive: growth inhibition [1] -1% | inhibition [2] 8% | inhibition [3] -2% | outcome [5] | outcome [6] | outcome [7] | outcome [8]
active: growth inhibition [4] 93%

Cc1ccc(NC(=O)c2ccc(CN3CCCN(Cc4cccc(O)c4)CC3)cc2)cc1F
active: growth inhibition [4] 97%
inactive: growth inhibition [1] 31% | inhibition [2] 48% | inhibition [3] -2% | outcome [5] | outcome [6] | outcome [7] | outcome [8]

O=C1CCCN1CCCNCc1ccc(-c2cccc(-c3nc4ccc(C(F)(F)F)cc4[nH]3)c2)cc1
active: growth inhibition [1] 98% | growth inhibition [4] 100%
inactive: inhibition [2] 14% | inhibition [3] 2% | outcome [5] | outcome [6] | outcome [7] | outcome [8]

N#Cc1ccc(NC(=O)c2ccc(Cc3ccc4c(c3)CCN(C3CCC3)CC4)cn2)cc1
inactive: growth inhibition [1] 2% | inhibition [3] -4% | outcome [5] | outcome [6] | outcome [7] | outcome [8]
active: inhibition [2] 66% | growth inhibition [4] 91%

COc1cc2nc(N3CCC(CNC(=O)c4ccc(C(C)=O)cc4)CC3)nc(N)c2cc1OC
active: growth inhibition [4] 96%
inactive: growth inhibition [1] 15% | inhibition [2] 10% | inhibition [3] 1% | outcome [5] | outcome [6] | outcome [7] | outcome [8]

Cc1cc(N[C@@H](CC(C)C)C(=O)Nc2ccccc2)nc(NCC2CCCCC2)n1
active: growth inhibition [1] 95% | growth inhibition [4] 101%
inactive: inhibition [2] 8% | inhibition [3] 1% | outcome [5] | outcome [6] | outcome [7] | outcome [8]

Cc1ccc(O)cc1Nc1ccnc2cc(-c3csc(CNCCN4CCOCC4)n3)ccc12
active: growth inhibition [1] 99% | growth inhibition [4] 101%
inactive: inhibition [2] 6% | inhibition [3] -3% | outcome [5] | outcome [6] | outcome [7] | outcome [8]

CC(C)c1ccc(CN2CCC(CNC(=O)c3cc(-c4ccccc4F)cs3)C2)cc1 (configuration not stated)
inactive: growth inhibition [1] 29% | inhibition [2] 32% | inhibition [3] 5% | outcome [5] | outcome [6] | outcome [7] | outcome [8]
active: growth inhibition [4] 101%

CN(C)CCCN(C)c1cccc2c1nc(-c1cccnc1)n2CCNCc1ccccc1
inactive: inhibition [2] 4% | inhibition [3] 4% | outcome [5] | outcome [6] | outcome [7] | outcome [8]
active: growth inhibition [1] 88% | growth inhibition [4] 89%

COc1ccc2nccc([C@@H](O)CN3CCC(NC(=O)/C=C/c4c[nH]c5c(C)cccc45)CC3)c2c1
active: growth inhibition [1] 88% | growth inhibition [4] 101%
inactive: inhibition [2] 23% | inhibition [3] 4% | outcome [5] | outcome [6] | outcome [7] | outcome [8]

CNCCNCc1ccc(-c2ccc(-c3nc4ccc(F)cc4[nH]3)cc2)cc1
inactive: inhibition [2] 30% | inhibition [3] 4% | outcome [5] | outcome [6] | outcome [7] | outcome [8]
active: growth inhibition [1] 97% | growth inhibition [4] 98%

Cc1cc(F)ccc1-c1nc(NCCCNCCc2ccccc2)nc2c1ccc(=O)n2-c1c(F)cccc1F
inactive: inhibition [2] 36% | inhibition [3] -6% | outcome [5] | outcome [6] | outcome [7] | outcome [8]
active: growth inhibition [1] 100% | growth inhibition [4] 100%

O=C(NCc1cccc(F)c1)Nc1cccc(-c2ccc(-c3nc4ccc(F)cc4[nH]3)cc2)c1
inactive: growth inhibition [1] 0% | inhibition [2] 46% | inhibition [3] -3% | outcome [5] | outcome [6] | outcome [7] | outcome [8]
active: growth inhibition [4] 84%

O=C(Nc1ccc(F)c(C(F)(F)F)c1)NC1CCN(CCCCCNC(=O)[C@@H]2C[C@H]2c2ccc(Cl)c(Cl)c2)CC1
active: inhibition [2] 96% | growth inhibition [4] 100%
inactive: growth inhibition [1] 16% | inhibition [3] 0% | outcome [5] | outcome [6] | outcome [7] | outcome [8]

Cc1nc2ccc(-c3nc4ccc(N)cc4[nH]3)cc2[nH]1
inactive: inhibition [2] 6% | inhibition [3] -5% | outcome [5] | outcome [6] | outcome [7] | outcome [8]
active: growth inhibition [1] 80% | growth inhibition [4] 94%

O=C(Nc1ccc(Oc2ccccc2)cc1)N1CCC(CCN2CCC(c3c[nH]c4ccccc34)CC2)CC1
inactive: growth inhibition [1] 36% | inhibition [2] 42% | inhibition [3] 7% | outcome [5] | outcome [6] | outcome [7] | outcome [8]
active: growth inhibition [4] 100%

CCN(CC)CCCN(Cc1ccc(-c2ccc(C(F)(F)F)cc2)cc1)C(=O)Cn1c(SCc2cccc(F)c2F)cc(=O)c2ccccc21
active: growth inhibition [1] 82% | growth inhibition [4] 87%
inactive: inhibition [2] 45% | inhibition [3] 7% | outcome [5] | outcome [6] | outcome [7] | outcome [8]

Oc1[nH]c2ccccc2c1N=NC(=S)N1CCOCC1
inactive: inhibition [3] 6% | outcome [5] | outcome [6] | outcome [7] | outcome [8]
active: growth inhibition [1] 75% | inhibition [2] 51% | growth inhibition [4] 95%

O=C(NCC(NCCCNc1cc(=O)c2ccccc2[nH]1)c1cc(Br)cc(Br)c1)C1=CCCC1 (configuration not stated)
active: growth inhibition [4] 96%
inactive: growth inhibition [1] 48% | inhibition [2] -4% | inhibition [3] 7% | outcome [5] | outcome [6] | outcome [7] | outcome [8]

COc1ccc(C(F)(F)F)cc1N1CCN(CCCCNC(=O)c2ccc(NC(=O)c3ccc(Cl)cc3)cc2)CC1
active: growth inhibition [4] 94%
inactive: growth inhibition [1] 1% | inhibition [2] 12% | inhibition [3] 8% | outcome [5] | outcome [6] | outcome [7] | outcome [8]

O=C(c1cc2cccc([N+](=O)[O-])c2[nH]1)N1CCC(CCN2CCC(c3c[nH]c4ccccc34)CC2)CC1
active: growth inhibition [4] 89%
inactive: growth inhibition [1] 24% | inhibition [2] 45% | inhibition [3] 1% | outcome [5] | outcome [6] | outcome [7] | outcome [8]

CC(C)c1cc(Oc2c(I)cc(CCCc3ncc[nH]3)cc2I)ccc1O
inactive: growth inhibition [1] 1% | inhibition [2] 28% | inhibition [3] 0% | outcome [5] | outcome [6] | outcome [7] | outcome [8]
active: growth inhibition [4] 88%

N#Cc1ccc(NC(=NCc2ccc(Cl)cc2Cl)Nc2cccc(Cl)c2Cl)c(O)c1
active: growth inhibition [1] 75% | growth inhibition [4] 97%
inactive: inhibition [2] 3% | inhibition [3] -6% | outcome [5] | outcome [6] | outcome [7] | outcome [8]

O=S(=O)(c1cc(Cl)ccc1Cl)N1CCCCC(c2ccc(C(F)(F)F)cc2)=N1
active: growth inhibition [1] 68% | growth inhibition [4] 87%
inactive: inhibition [2] 15% | inhibition [3] -1% | outcome [5] | outcome [6] | outcome [7] | outcome [8]

O=C(Nc1cccc(C(F)(F)F)c1)Nc1ccc(F)c([N+](=O)[O-])c1
active: growth inhibition [1] 100% | growth inhibition [4] 101%
inactive: inhibition [2] 43% | inhibition [3] -4% | outcome [5] | outcome [6] | outcome [7] | outcome [8]

O=C1O[C@H](c2ccccc2)[C@H](c2ccccc2)N(C(=O)OCc2ccccc2)[C@H]1Cc1ccccc1C1CCCC1
active: inhibition [2] 56% | growth inhibition [4] 97%
inactive: growth inhibition [1] -3% | inhibition [3] 1% | outcome [5] | outcome [6] | outcome [7] | outcome [8]

CO/C(=C\C=C\c1cc2cc(Cl)c(Cl)cc2[nH]1)C(=O)NCCCN1CCC(c2ccccc2)CC1
inactive: inhibition [2] 33% | inhibition [3] -1% | outcome [5] | outcome [6] | outcome [7] | outcome [8]
active: growth inhibition [1] 92% | growth inhibition [4] 100%

Cc1cnc2cc3c(cc2c1N1CCN(C)CC1)NCC3
active: growth inhibition [1] 69% | growth inhibition [4] 102%
inactive: inhibition [2] 12% | inhibition [3] 3% | outcome [5] | outcome [6] | outcome [7] | outcome [8]

CN(C)CCNCc1cccc(-c2ccc3c(Nc4ccc(F)cc4Cl)ccnc3c2)c1
inactive: inhibition [2] 17% | inhibition [3] 1% | outcome [5] | outcome [6] | outcome [7] | outcome [8]
active: growth inhibition [1] 98% | growth inhibition [4] 102%

CN1CCC(NCc2cccc(-c3ccc(S(=O)(=O)NCCc4ccccn4)c(F)c3)c2)CC1
inactive: growth inhibition [1] 26% | inhibition [2] 11% | inhibition [3] 7% | outcome [5] | outcome [6] | outcome [7] | outcome [8]
active: growth inhibition [4] 98%

CN(C)CCN(C)Cc1cccc(-c2cccc(NC(=O)c3cccc(C#N)c3)c2)c1
active: growth inhibition [4] 92%
inactive: growth inhibition [1] 10% | inhibition [2] -4% | inhibition [3] -1% | outcome [5] | outcome [6] | outcome [7] | outcome [8]

COc1ccc2nccc([C@@H](O)CN3CCC(NCc4cc5cc(C)ccc5s4)CC3)c2c1
inactive: inhibition [2] 13% | inhibition [3] 3% | outcome [5] | outcome [6] | outcome [7] | outcome [8]
active: growth inhibition [1] 74% | growth inhibition [4] 92%
